Source: PubChem
DUSP3 inh – blocks human VHR1 dual specificity phosphatase | recombinant VHR phosphatase, pNPP absorbance | inhibition, % at 13.3 µM | actives 0.52% (n = 290,000) | AID 1654; in the data active = inhibition above about 50%
Target sequence (P51452 whole entry, looked up): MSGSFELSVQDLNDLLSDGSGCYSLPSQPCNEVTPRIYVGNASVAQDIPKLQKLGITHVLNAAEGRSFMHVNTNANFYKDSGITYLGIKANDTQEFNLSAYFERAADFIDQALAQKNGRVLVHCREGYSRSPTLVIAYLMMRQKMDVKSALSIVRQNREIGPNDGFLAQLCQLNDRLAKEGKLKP
CCHFV vOTU inh – blocks the CCHF virus ovarian tumor domain protease; CCHFV vOTU protease, Pep-AMC fluorescence; inhibition, % at 11.5 µM; actives 0.55% (n = 370,000); in the data active = inhibition above about 30%; note: 0% = vehicle wells with enzyme and 100% = no enzyme wells
SSB-PriA inh – blocks PriA binding to SSB C-terminal tail; AlphaScreen SSBct-PriA binding, biotinylated peptide; inhibition, % at 33 µM; actives 0.6% (n = 430,000); AID 1272365; in the data active = inhibition mostly above about 37%, no sharp cut-off; inactive = mostly below about 20%;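 note: plate controls were negative control peptide for no effect and reference peptide for full effect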
3CLpro inhibitor – SARS-CoV 3CLpro protease inhibition; P0C6X7; recombinant SARS-CoV 3CLpro, quenched FRET peptide cleavage; inhibition, % at 6 µM; actives 0.14% (n = 290,000); in the data active = inhibition above about 12%
RecA intein inh – blocks M. tuberculosis RecA intein splicing; inhibition, % (no concentration beside the values); AID 2221; actives 0.75% (n = 290,000); cell-free RecA intein splicing, fluorescence; P9WHJ3; in the data active = inhibition above about 30%; inconclusive = no clear call, values can overlap the other calls;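 note: 0% = vehicle wells and 100% = reference inhibitor control wells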
GFP chromo cs – counter-screen: blocks GFP chromophore formation | EC50, µM | actives 83% (n = 2,100) | cell-free GFP chromophore formation, fluorescence | shares compounds with RecA intein inh; call rule not given here
Active calls of the source: *; u = inconclusive; x = not tested or not shown. Only some compounds are listed: those with a hit (about 1.7% of all), similar ones and a draw of the others.

SMILES	DUSP3 inh	CCHFV vOTU inh	SSB-PriA inh	3CLpro inhibitor	RecA intein inh	GFP chromo cs
Cc1ccc(S(=O)(=O)N2CCN(C(=O)c3ccccc3Cc3ccccc3)CC2)c(C)c1	14.4	-0.2	3.8	11.2	30.3*	>38
CSc1ccc(CN2CCC2(C)C(=O)NCc2cccc(C(F)(F)F)c2)cc1 (stereo not drawn)	x	9.8	x	x	x	x
CCCCCCCCCCCCCCCC[N+](C)(C)CC	x	23.2	-27.3	x	43.6*	17.1*
Cn1ccc(C(=O)Nc2ccc(-c3nc4ccccc4s3)c(O)c2)n1	x	x	-9.0	x	x	x
Cc1ccc(S(=O)(=O)NCC2CCC(C(=O)NCCCN3CCOCC3)CC2)cc1 (stereo not drawn)	21.9	-3.7	-9.8	0.8	1.0	>38
Cc1cc(C(=O)NCc2ccco2)no1	25.4	-12.4	0.1	-2.9	3.6	x
CC1=NN(c2ccc(Cl)c(C(=O)O)c2)C(=O)C1	12.7	16.0	-12.7	1.0	95.2*	5.62*
CCCCOP(=O)(OCCCC)C1(NS(=O)(=O)c2ccccc2)C=CC(=O)c2ccccc21 (stereo not drawn)	22.1	19.6	0.7	6.9	88.2*	4.99*
Cn1c(=O)c2c(nc(NCc3ccc4c(c3)OCO4)n2Cc2ccccc2Cl)n(C)c1=O	-5.8	-1.4	-6.6	1.0	-4.4	x
CCOC(=O)c1[nH]cnc1C(=O)O	3.6	-4.5	-2.4	1.2	-2.1	x
Cc1ccc(NC(=O)CSc2ncc(-c3ccccc3)n2C(=O)c2ccccc2)cc1	18.6	3.5	-17.7	1.6	54.3*	1.22*
CC(C)(C)c1ccc(S(=O)(=O)/N=C2\C=C(NS(=O)(=O)c3ccccc3)C(=O)c3ccccc32)cc1	6.9	54.4*	x	6.9	63.3*	7.89*
COc1ccc(-c2noc(CS(=O)(=O)c3ccc(F)cc3)n2)cc1OC	x	x	-10.0	x	x	x
CCCCCCN1CCS(=O)(=O)N(Cc2ccccc2)C(C(=O)OC)C1 (stereo not drawn)	x	5.0	x	x	x	x
O=C(NCc1ccc(Cl)cc1)N1CC(N2C(=O)C3CC=CCC3C2=O)C1 (stereo not drawn)	x	x	-2.0	x	x	x
O=C(NCc1ccco1)c1csc(Nc2ccc(OC(F)F)cc2)n1	x	x	8.0	x	x	x
CCc1ccc(NC(=O)C(=O)N/N=C(\C)CC(=O)Nc2ccccn2)cc1	-0.2	-21.9	x	-1.9	35.6*	>38
COc1cccc(NC(=S)/C(=C(\[O-])c2ccc(OC(F)F)cc2)[n+]2ccccc2)c1	13.1	10.3	x	-0.2	36.7*	35.3*
COc1cc([N+](=O)[O-])cc(/C=N/NC(=O)C(C)Nc2cccc3ccccc23)c1O (stereo not drawn)	17.0	5.2	x	-12.1	7.3	x
Fc1ccc(Sc2nc(-c3ccccc3)nnc2C(F)(F)F)cc1	-5.4	11.1	-3.9	-0.1	70.9*	0.885*
CN1CCN(c2nc3ccc(NC(=O)c4cccc(C(F)(F)F)c4)cc3s2)CC1	x	x	-10.0	x	x	x
CCOc1ccccc1[C@@H]1c2c(n[nH]c2-c2ccccc2)OC(=N)C1C#N (stereo partly drawn)	x	x	-18.0	x	x	x
CC(C)c1nnc(NC(=O)c2nc(S(=O)(=O)Cc3ccccc3F)ncc2Cl)s1	-11.5	-2.5	-5.1	0.3	83.1*	13.9*
Cc1ccc(Sc2ncnc3onc(C)c23)cc1	14.0	2.3	-5.4	-2.3	40.5*	>38
Cc1ccc(C(=O)c2c3ccccc3[n+]([O-])n2[C@@H](C)C(N)=O)cc1	x	17.2	13.1	x	0.1	x
SMILES	DUSP3 inh	CCHFV vOTU inh	SSB-PriA inh	3CLpro inhibitor	RecA intein inh	GFP chromo cs
Cc1nc2ccccc2c2c1C(=O)N(Cc1cccnc1)C2=O	22.8	5.3	8.3	5.0	53.7*	0.815*
Cc1cccc(Nc2ccc(C(=O)O)cc2[N+](=O)[O-])c1	x	x	7.0	x	x	x
Cc1[nH]n(-c2ccccc2)c(=O)c1/C=N\NC(=O)C1COc2ccccc2O1 (stereo not drawn)	1.1	3.9	x	1.7	38.1*	>38
NC(=O)c1n[nH]c2ccccc12	x	x	-10.0	x	x	x
Cc1ccc2[nH]c3c(c2c1)CN(C(=O)CN1CCSCC1)CC3	39.8	-4.5	x	2.3	61.3*	0.191*
Cc1cc(Cl)cc2sc(N(Cc3ccccn3)C(=O)c3nc4ccccc4s3)nc12	x	x	-17.0	x	x	x
Cc1[nH][nH]c(=O)c1C(c1ccc(-c2ccc(Cl)c(Cl)c2)o1)c1c(C)[nH][nH]c1=O	24.3	43.1*	17.2	1.8	97.1*	0.66*
CC(CCc1ccccc1)NC(=O)COC(=O)c1ccc(S(C)(=O)=O)c([N+](=O)[O-])c1 (stereo not drawn)	19.0	7.6	-2.5	0.1	55.4*	31.9*
COc1ccc(-c2[nH]nc3c2C(c2ccccc2OC(=O)N2CCOCC2)C(C#N)=C(N)O3)cc1 (stereo not drawn)	9.6	9.1	-10.5	3.2	70.7*	21.1*
CCCCCCCCCCCCCCCC[N+](C)(C)C	x	16.4	-3.5	x	35.5*	22.6*
CN1C(=O)C(C)(C)COc2ccc(NC(=O)Cc3ccc(-c4ccccc4)cc3)cc21	x	x	24.0	x	x	x
COC(=O)c1sc(N)c(C(=O)OC)c1COC(=O)c1c(C)noc1C	10.2	4.9	-3.1	-4.0	3.2	x
CC(C)C(c1c(O)[nH]c(=S)[nH]c1=O)C(C#N)C#N (stereo not drawn)	x	x	-1.0	x	x	x
CCn1c(C)c(C(C)=O)c(N2CCN(c3ccccc3)CC2)nc1=S	13.3	7.7	3.1	2.8	-7.8	x
Cc1[nH]nc2c1C(c1ccc3c(c1)OCO3)C(C#N)=C(N)O2 (stereo not drawn)	-1.3	-9.9	2.6	3.5	66.5*	38.6*
CCOC(=O)C(Nc1ccc2ccccc2c1)C(=O)OCC	-4.1	22.2	57.6*	3.3	70.5*	21.8*
O=S(=O)(NCCOc1cccc(C(F)(F)F)c1)c1cc(F)ccc1F	x	x	-12.0	x	x	x
N#Cc1cc(-c2ccccc2)nc(Oc2ccccc2)n1	-29.7	14.4	-1.9	2.2	60.3*	32.8*
O=C(NCc1ccccc1)c1nc(S(=O)(=O)Cc2ccccc2)ncc1Cl	5.5	13.4	-13.0	-3.9	77.4*	16.7*
CCC(C(=O)O)N1C(=O)/C(=C/C(C)=C/c2ccccc2)SC1=S (stereo not drawn)	1.2	22.4	-7.9	3.4	11.0	x
Cc1ccc(S(=O)(=O)Oc2ccc(C(c3c(C)[nH][nH]c3=O)c3c(C)[nH][nH]c3=O)cc2)cc1	-18.0	x	17.6	3.9	96.7*	>38
COc1ccccc1-c1cn[nH]c(=S)n1	21.6	10.2	-7.5	5.7	35.0*	>38
CS(=O)(=O)N1CCC(C(=O)Nc2ccc3scnc3c2)CC1	x	x	-21.0	x	x	x
